This note sets out measurements from PubChem BioAssay.

Each structure is given as a SMILES string. Records with an inconclusive call do not appear. Activity calls are given as the source filed them.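 The calls were made as follows, unless noted: active = viability increase at or above a cutoff of the median across tested compounds plus 3 SD (cut at about 8.5% in these data, passing the limit was not always enough); inconclusive = some gains above the cutoff, reason not given; inactive = the rest.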

The nature of assay [1]: reducers of endogenous Her2 protein level, primary screen, SKBR3 breast tumor cells, AlphaScreen, ATP viability (AID 461;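 active = Her2 level under about 52% in both replicate screens, with viability over 70% of control, limit read from the data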;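 as to Her2 level: lower value means less Her2 protein in the cells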;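 as to viability: percent of carrier control wells set as 100% viability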). The settings on record: 18-24 h, measured here: SKBR3 viability, ATP luminescence, at 10 µM. For orientation: In Alpha technology, singlet oxygen from a donor bead excites a nearby acceptor bead.
In assay [2] the target is Receptor tyrosine-protein kinase erbB-2 (Homo sapiens) (UniProt P04626). Described as above. The settings on record: 18-24 h, at 10 µM, stronger effect = lower value.
The nature of assay [3]: SK-BR-3 cell growth inhibitors, pilot screen, 24 h, human (AID 572;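 active = viability at or below 10% of carrier control in both of two separate runs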;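 also: compound exposure lasted between 18 and 24 h rather than exactly 24 h; 100% = carrier-treated control wells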). The settings on record: SK-BR-3 viability, CellTiter-Glo luminescence, at 10 µM, stronger effect = lower value. For orientation: ATP-based viability assays read luminescence as a measure of living cells.
A short description of assay [4]: HUVEC growth inhibition – cell-based, human, primary screen (AID 575;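 active = viability at or below 30% in both replicate assays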;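 also: 100% = median of untreated cell wells with 0.1% DMSO on each plate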). The settings on record: HUVEC proliferation, CellTiter-Glo luminescence, 72 h; at 10 µM; stronger effect = lower value.
Assay [5] in a line: growth inhibitors of H69AR lung tumor, primary screen, human, duplicate replicates (AID 580;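 active = viability at or under a set limit in both replicates, limit being median viability minus 3 SD, cut at about 48% in these data, passing the limit was not always enough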;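 also: 100% = mean luminescence of untreated wells and 0% = no signal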). The note with it: H69AR lung tumor cells viability, ATP luminescence, 72 h; at 10 µM; stronger effect = lower value.
Assay [6] can be described thus: reversal of MRP1-mediated doxorubicin resistance, pilot screen, H69AR cells, doxorubicin co-treatment (AID 601;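 active = viability loss from added drug above about 55%, and viability with drug at most 40%, in both replicates, limit read from the data, passing the limit was not always enough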). The settings on record: CellTiter-Glo, 72 h, at 10 µM; for differential viability (reversal): stronger effect = higher value.
Assay [7] in a line: 384-well plate pilot, post-Golgi transport modulator project, inhibition of yeast transport mutant growth (AID 636; in the data active = inhibition above about 31%). The settings on record: absorbance 615 nm, about 18 h, stronger effect = higher value.
Assay [8] can be described thus: growth suppression of yeast trafficking mutant, preliminary HTS, modulators of trafficking downstream of Golgi apparatus project, 1536-format plate, OD 615 nm (AID 637; in the data active = inhibition above about 30%). The settings on record: yeast transport mutant growth, absorbance 615 nm, 18 h; stronger effect = higher value.
The nature of assay [9]: OD615 S. cerevisiae growth inhibition, permissive medium, pilot counter-assay, permissive growth control for S. cerevisiae lifespan shortening project (AID 705;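 active = growth inhibition above 25% in both replicates, a cutoff set 3 SD above the mean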). The note with it: OD615, 24 h, at 10 µM, stronger effect = higher value.
Assay [10] can be described thus: Restrictive medium S. cerevisiae growth inhibition, OD615, pilot screen of yeast lifespan reduction project, restrictive growth control (AID 706;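 active = growth inhibition above a set limit, 3 SD over mean compound inhibition, in both replicates, cut at about 43% in these data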;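 also: modified DeaD lifespan yeast strain shifted to restrictive glucose medium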). The note with it: OD615, 48 h, at 10 µM, stronger effect = higher value.
The nature of assay [11]: viability gain of MRP-1-high H69AR cells under doxorubicin, pilot screen, MRP-1 activator project, CellTiter-Glo, duplicate (AID 807).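 Also: compound pretreatment 18-22 h then 72 h combined with doxorubicin; 0% = doxorubicin alone and 100% = vehicle without doxorubicin.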 The note with it: H69AR viability with doxorubicin, CellTiter-Glo luminescence; at 10 µM; stronger effect = higher value.
Assay [12] in a line: growth suppression of beta-catenin knockout HCT116, pilot screen, human colon tumor cells (AID 823;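 active = cell viability at or below a set limit in both duplicate runs, the limit being the all-compound median minus 4 SD, cut at about 23% in these data, passing the limit was not always enough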;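 also: 0% = wells killed by 20 µM Hyamine and 100% = untreated DMSO cell wells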). The note with it: CellTiter-Glo, 60 h, at 10 µM, stronger effect = lower value.
Assay [13] is described as follows: growth suppression of PTEN-deleted HCT116, pilot screen, cell-based, HCT116 clonal line, CellTiter-Glo (AID 824;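 active = viability at or below 27.92% in each of two runs, the all-compound median minus 4 SD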;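 also: 0% = 20 µM Hyamine control and 100% = vehicle cell control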). The note with it: 60 h, at 10 µM, stronger effect = lower value.
The nature of assay [14]: inhibitors of the yeast RAM network, pilot screen, dse1pr::URA3 reporter, 5-FOA selection (AID 869;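 active = inhibition over a set limit, the all-compound mean plus 3 SD, in both replicate runs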;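 also: 0% = DMSO wells with no growth and 100% = 10 µM 1-NA-PP1 with full growth; RAM network block rescues cells from 5-FOA so hits raise OD615 growth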). The settings on record: S. cerevisiae dse1pr::URA3 5-FOA growth, OD615, 2 d; at 10 µM; stronger effect = higher value; strain carries analog-sensitive mutant Cbk1 kinase.
Assay [15] can be described thus: RAM signaling pathway blockade in yeast – S. cerevisiae, Pdr1DBD-CYC8 efflux-inhibited sensitized strain, primary screen (AID 1298;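 active = RAM network inhibition above 8.4% in each of two replicates, 3 SD over the compound average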;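 also: 0% = DMSO untreated cells without growth and 100% = 10 µM 1-NA-PP1 full growth; higher means more yeast growth rescued from 5-FOA killing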). The settings on record: S. cerevisiae cbk1-as DSE1-URA3 strain, 5-FOA growth OD615, 2 d; at 50 µM; stronger effect = higher value.
The mark [16] stands for this setting: H69AR cells + 2 uM doxorubicin, measured here: viability with 2 uM doxorubicin, stronger effect = lower value.
Setting [17] is: H69AR cells, compound alone cytotoxicity.

Receptor tyrosine-protein kinase erbB-2 (Homo sapiens), sequence (P04626 whole entry, looked up): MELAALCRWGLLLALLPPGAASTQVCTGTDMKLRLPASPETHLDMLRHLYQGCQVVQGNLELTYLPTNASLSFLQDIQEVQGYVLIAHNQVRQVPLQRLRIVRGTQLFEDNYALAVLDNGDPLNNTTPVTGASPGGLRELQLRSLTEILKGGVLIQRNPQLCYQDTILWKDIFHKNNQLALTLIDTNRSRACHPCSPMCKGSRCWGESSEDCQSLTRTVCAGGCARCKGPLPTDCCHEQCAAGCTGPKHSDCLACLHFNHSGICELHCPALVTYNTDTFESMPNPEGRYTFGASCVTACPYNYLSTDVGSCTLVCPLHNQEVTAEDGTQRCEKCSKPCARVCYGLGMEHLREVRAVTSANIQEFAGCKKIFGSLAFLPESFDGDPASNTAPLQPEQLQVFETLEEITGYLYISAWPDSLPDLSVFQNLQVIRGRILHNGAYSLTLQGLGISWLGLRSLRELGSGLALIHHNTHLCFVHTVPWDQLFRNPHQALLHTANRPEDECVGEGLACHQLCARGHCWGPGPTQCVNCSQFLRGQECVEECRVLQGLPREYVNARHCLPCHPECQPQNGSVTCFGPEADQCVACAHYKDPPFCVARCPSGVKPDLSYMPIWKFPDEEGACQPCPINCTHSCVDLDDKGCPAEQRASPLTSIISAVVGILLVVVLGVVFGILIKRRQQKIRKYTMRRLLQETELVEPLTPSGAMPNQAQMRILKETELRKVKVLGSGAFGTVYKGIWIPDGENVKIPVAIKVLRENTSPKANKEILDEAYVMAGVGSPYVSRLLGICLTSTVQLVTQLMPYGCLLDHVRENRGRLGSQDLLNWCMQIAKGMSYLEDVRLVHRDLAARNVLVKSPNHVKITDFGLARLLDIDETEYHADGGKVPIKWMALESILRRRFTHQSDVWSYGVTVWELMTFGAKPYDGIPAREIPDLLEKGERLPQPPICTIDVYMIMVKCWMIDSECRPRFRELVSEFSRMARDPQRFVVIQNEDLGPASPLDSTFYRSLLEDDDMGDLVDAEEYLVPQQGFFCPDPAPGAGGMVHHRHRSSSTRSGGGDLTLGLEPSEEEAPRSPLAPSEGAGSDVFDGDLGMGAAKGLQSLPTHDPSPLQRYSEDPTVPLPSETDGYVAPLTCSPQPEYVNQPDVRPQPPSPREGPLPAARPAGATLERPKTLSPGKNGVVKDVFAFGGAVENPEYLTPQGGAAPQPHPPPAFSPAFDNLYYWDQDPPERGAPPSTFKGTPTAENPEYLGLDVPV

Take `COC(=O)Cn1c(CN2CCN(c3ccccc3F)CC2)nc2c1c(=O)n(C)c(=O)n2C`: the viability is 104% in assay [1]; 104% (inactive) in assay [3]; 95.3% (inactive) in [4]; 93.8% (inactive) in assay [5]; 87.3% in [6] (setting [16]); 93.8% in assay [6] (setting [17]). The viability in assay [12] was 97.4% (inactive); in assay [13], 90.1% (inactive). Further, the Her2 level in assay [2] is 95% (inactive). The differential viability (reversal) in assay [6] (H69AR cells + 2 uM doxorubicin) is 6.45% (inactive). For the same compound, the values for the inhibition in [7], in [8] and in [14] were -3.73% (inactive), 3.33% (inactive) and 2.47% (inactive), respectively. The growth inhibition in assay [9] is -7.25% (inactive); in assay [10], -1.94% (inactive). Moreover, in assay [11], the viability increase was 0.3% (inactive). Also, the RAM network inhibition in [15] is 6.25% (inactive).
Consider `Cc1cccc(N2C(=O)CC(N3CCN(c4cccc(C(F)(F)F)c4)CC3)C2=O)c1` (stereo not drawn), for which the viability in [1] was 94.5%; in assay [3], 94.5% (inactive); in assay [4], 73.2% (inactive); in [5] it was 96.9% (inactive); in assay [6] (setting [16]), 90.8%; in [6] (setting [17]) it was 96.9%. For the same compound, the figures for the viability in assay [12] and in [13] were 97.3% (inactive) and 97.8% (inactive), respectively. Further, the Her2 level in assay [2] is 74.5% (inactive). In assay [6] (H69AR cells + 2 uM doxorubicin), the differential viability (reversal) is 6.09% (inactive). Also, the inhibition in assay [7] was -2.86% (inactive); in assay [8], -9% (inactive); in assay [14], 1.32% (inactive). The growth inhibition in assay [9] is -12.6% (inactive); in assay [10] it was -8.65% (inactive). Besides, the viability increase in [11] is 3.91% (inactive). For the same compound, in assay [15], the RAM network inhibition was 5.57% (inactive).
Consider `COCCn1c(SCC(=O)Nc2ccc3c(c2)OCCO3)nc2c(c1=O)SC(C)C2` (stereo not drawn), for which the viability was 95% in assay [1]; 95% (inactive) in [3]; 108% (inactive) in assay [4]; 84.4% (inactive) in [5]; 106% in assay [6] (setting [16]); 84.4% in [6] (setting [17]). Also, the viability was 102% (inactive) in assay [12] and 95.8% (inactive) in [13]. The Her2 level in [2] was 110% (inactive). In [6] (H69AR cells + 2 uM doxorubicin), the differential viability (reversal) was -21.9% (inactive). In addition, the results for the inhibition in [7], in [8] and in [14] were -1.07% (inactive), -2% (inactive) and 1.71% (inactive), respectively. Further, the growth inhibition in [9] is -6.57% (inactive); in [10] it was -5.1% (inactive). Further, the viability increase in assay [11] was -1.19% (inactive). In addition, the RAM network inhibition in [15] was -0.11% (inactive).
With `Cc1nc2c(-c3ccc(F)cc3)c(C)nn2c(C)c1CCC(=O)NC(C)CCc1ccco1` (stereo not drawn), the viability in [1] is 102%; in [3], 102% (inactive); in assay [4], 63.1% (inactive); in [5], 91.2% (inactive); in assay [6] (setting [16]) it was 80.9%; in [6] (setting [17]), 91.2%. The viability in assay [12] was 75% (inactive); in [13] it was 82.3% (inactive). Besides, the Her2 level in assay [2] was 59% (inactive). The differential viability (reversal) in [6] (H69AR cells + 2 uM doxorubicin) is 10.4% (inactive). In addition, the inhibition is -0.64% (inactive) in assay [7], 7.83% (inactive) in assay [8] and 0.865% (inactive) in [14]. Also, the growth inhibition in assay [9] was 2.17% (inactive); in assay [10], -4.76% (inactive). Besides, the viability increase in [11] was -1.56% (inactive). The RAM network inhibition in assay [15] is 1.03% (inactive).
For `COc1ccc(C(c2sc3nc(C)nn3c2O)N2CCCCC2)cc1` (stereo not drawn), the viability in assay [1] was 90%; in [3], 90% (inactive); in assay [4], 111% (inactive); in assay [5], 81.8% (inactive); in [6] (setting [16]), 95.5%; in assay [6] (setting [17]), 81.8%. Also, the viability in assay [12] is 100% (inactive); in assay [13] it was 95.2% (inactive). Also, the Her2 level in assay [2] was 94.5% (inactive). Also, the differential viability (reversal) in assay [6] (H69AR cells + 2 uM doxorubicin) is -13.7% (inactive). Further, the inhibition in assay [7] was -2.95% (inactive); in assay [8], 1% (inactive); in assay [14] it was 0.45% (inactive). The growth inhibition in [9] was -3.33% (inactive); in assay [10] it was 8.2% (inactive). Also, the viability increase in assay [11] was -1.47% (inactive). In assay [15], the RAM network inhibition is 3.51% (inactive).
Regarding `Cc1cccc(CN2CCC(CNC(=O)C3CCCN(S(=O)(=O)c4cnc[nH]4)C3)CC2)c1` (stereo not drawn), the viability in assay [1] is 98%; in assay [3], 98% (inactive); in [4], 98.8% (inactive); in assay [5], 89.8% (inactive); in [6] (setting [16]), 87.6%; in assay [6] (setting [17]), 89.8%. The viability in assay [12] was 101% (inactive); in assay [13], 106% (inactive). Besides, the Her2 level in assay [2] was 95.5% (inactive). For the same compound, the differential viability (reversal) in [6] (H69AR cells + 2 uM doxorubicin) is 2.14% (inactive). Further, the values for the inhibition in [7], in assay [8] and in assay [14] were -5.2% (inactive), -0.66% (inactive) and 1.33% (inactive), respectively. The growth inhibition in assay [9] was -0.3% (inactive); in assay [10], -2.77% (inactive). Also, the viability increase in [11] was 0.07% (inactive). Further, the RAM network inhibition in assay [15] was 4.03% (inactive).
Turning to `Clc1ccc(SCCCCn2ccnc2)cc1`, the viability was 90.5% in assay [1]; 90.5% (inactive) in [3]; 102% (inactive) in assay [4]; 99.2% (inactive) in [5]; 88.3% in assay [6] (setting [16]); 99.2% in assay [6] (setting [17]). Also, the viability was 64.8% (inactive) in assay [12] and 65.7% (inactive) in assay [13]. In addition, the Her2 level in [2] was 113% (inactive). Also, the differential viability (reversal) in [6] (H69AR cells + 2 uM doxorubicin) is 10.9% (inactive). For the same compound, the inhibition in assay [7] is 1.22% (inactive); in assay [8], -1% (inactive); in assay [14] it was 0.96% (inactive). Besides, the growth inhibition in assay [9] is 1.02% (inactive); in assay [10] it was -14.2% (inactive). Besides, in [11], the viability increase was 0.79% (inactive). Moreover, the RAM network inhibition in assay [15] is -0.38% (inactive).
Regarding `O=C(Oc1ccc2ccc(OC(=O)N3CCOCC3)cc2c1)N1CCOCC1`, the viability in assay [1] was 96.5%; in [3] it was 96.5% (inactive); in [4], 108% (inactive); in assay [5], 84% (inactive); in [6] (setting [16]), 89.5%; in assay [6] (setting [17]), 84%. Moreover, the viability in [12] is 92.2% (inactive); in assay [13], 87.7% (inactive). In assay [2], the Her2 level was 96% (inactive). The differential viability (reversal) in assay [6] (H69AR cells + 2 uM doxorubicin) is -5.42% (inactive). The values for the inhibition in assay [7], in assay [8] and in [14] were -0.13% (inactive), -2.5% (inactive) and 1.12% (inactive), respectively. For the same compound, the growth inhibition in [9] was -14.7% (inactive); in [10] it was -15.1% (inactive). Besides, the viability increase in [11] is 1.51% (inactive). Further, in assay [15], the RAM network inhibition was 4.57% (inactive).
Consider `N#Cc1cc2c(nc1SCC(=O)N1CCCCC1)CCCC2`, for which the viability is 85% in [1]; 85% (inactive) in assay [3]; 88.3% (inactive) in [4]; 87.6% (inactive) in [5]; 86.4% in assay [6] (setting [16]); 87.6% in assay [6] (setting [17]). Moreover, the results for the viability in assay [12] and in assay [13] were 93% (inactive) and 91.3% (inactive), respectively. Besides, in assay [2], the Her2 level was 130% (inactive). Further, in assay [6] (H69AR cells + 2 uM doxorubicin), the differential viability (reversal) was 1.21% (inactive). Further, the inhibition in [7] was 3.51% (inactive); in assay [8] it was -6.67% (inactive); in assay [14] it was 3.67% (inactive). The growth inhibition was -16.8% (inactive) in [9] and -1.56% (inactive) in assay [10]. The viability increase in assay [11] is -1.73% (inactive). In [15], the RAM network inhibition is 2.13% (inactive).

The viability is a read-out of living cells in per cent, often relative to untreated cells. One may read the inhibition as the change of the read-out against control, counted positive when it falls.
